Data from PubChem BioAssay (NCATS).
Results filed as inconclusive are left out. Calls of active or inactive are those of the source. Unless noted, calls come from the whole dose curve; as a rule, active = well fitted curve in the direction sought with a large enough effect; inconclusive = small, poorly fitted or top-dose-only effect, or another doubt; inactive = no such curve, though single readings can be large; an effect the other way counts as inactive or inconclusive.

Key:
UISO = experiment: qHTS assay to identify novel small-molecules to repurpose for Merkel cell carcinoma treatment (AID 1296009); settings: MCC and control cell lines, CellTiter-Glo viability, 72 h; series mostly up to 46 µM; note: % is set by controls: 0 for no effect and ±100 for the full control effect; nearly all actives have a fitted effect of over 60% in size
In short: (§1)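 Cells were treated for 72 hr at 37 degree celsius with compounds in 8- or 11-point dose response. Viability was read by CellTiter-Glo luminescence, normalized to no-cell (cytotoxicity) and DMSO controls.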

WaGa = experiment: as above; settings: MCC and control cell lines, CellTiter-Glo viability, 72 h; series mostly up to 46 µM
In short: as §1

C33A = experiment: Primary qHTS to identify gynecologic anti-cancer compounds using libraries of approved drugs and bioactive compounds (AID 1345084); settings: Gynecologic cancer cell panel viability, ATPlite luminescence, 48 h; series mostly up to 57.5 µM; note: nearly all actives have a fitted effect of over 55% in size; note: potency is the fitted concentration of half-maximal effect
In short: (§2)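 In this quantitative HTS, cell killing is estimated from loss of ATP-dependent luciferase light. Cells see five compound concentrations over a 48 h exposure.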

CASKI = experiment: as above; settings: Gynecologic cancer cell panel viability, ATPlite luminescence, 48 h; series mostly up to 57.5 µM
In short: as §2

Es-2 = experiment: as above; settings: Gynecologic cancer cell panel viability, ATPlite luminescence, 48 h; series mostly up to 57.5 µM
In short: as §2

HeLa = experiment: as above; settings: Gynecologic cancer cell panel viability, ATPlite luminescence, 48 h; series mostly up to 57.5 µM
In short: as §2

Hek293T = experiment: as above; settings: Gynecologic cancer cell panel viability, ATPlite luminescence, 48 h, control line for the selectivity index; series mostly up to 57.5 µM
In short: as §2

JEG-3 = experiment: as above; settings: Gynecologic cancer cell panel viability, ATPlite luminescence, 48 h; series mostly up to 57.5 µM
In short: as §2

OV90 = experiment: as above; settings: Gynecologic cancer cell panel viability, ATPlite luminescence, 48 h; series mostly up to 57.5 µM
In short: as §2

PA-1 = experiment: as above; settings: Gynecologic cancer cell panel viability, ATPlite luminescence, 48 h; series mostly up to 57.5 µM
In short: as §2

SKOV3 = experiment: as above; settings: Gynecologic cancer cell panel viability, ATPlite luminescence, 48 h; series mostly up to 57.5 µM
In short: as §2

Tov-21-G = experiment: as above; settings: Gynecologic cancer cell panel viability, ATPlite luminescence, 48 h; series mostly up to 57.5 µM
In short: as §2

Tov112D = experiment: as above; settings: Gynecologic cancer cell panel viability, ATPlite luminescence, 48 h; series mostly up to 57.5 µM
In short: as §2

[1] = Drug repurposing screens with cells derived from glioblastoma tumor samples (AID 1345199); settings: GBM patient neurospheres viability, ATP luminescence, 48 h; note: nearly all actives have a fitted effect of over 40% in size; note: potency is the fitted concentration of half-maximal effect; for activity, negative = cell killing: % is set by controls: 0 for no effect and ±100 for the full control effect
In short: (§3)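 Four patient lines of CD133+ GBM neurospheres were screened at several concentrations; hits were retested in those lines plus three slower-growing GBM lines, using 48-hour treatment and ATP-based viability.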

astro = experiment: as above; settings: viability, ATP luminescence, 48 h; series mostly up to 45.9 µM
In short: as §3

CAOV3 = experiment: Primary qHTS to identify gynecologic anti-cancer compounds using libraries of approved drugs and bioactive compounds (AID 1345084); settings: Gynecologic cancer cell panel viability, ATPlite luminescence, 48 h; series mostly up to 57.5 µM; note: nearly all actives have a fitted effect of over 55% in size; note: potency is the fitted concentration of half-maximal effect
In short: as §2

[2] = target: Nuclear receptor subfamily 1 group I member 2 (Rattus norvegicus) (UniProt Q9R1A7); experiment: qHTS assay for small molecule activators of the rat pregnane X receptor (rPXR) signaling pathway (AID 651751; call rule not given here; note: 0% is about no effect); settings: rPXR reporter cells, luciferase (One-Glo), 24 h
Chain of Nuclear receptor subfamily 1 group I member 2 (Rattus norvegicus) (Q9R1A7 whole entry, looked up): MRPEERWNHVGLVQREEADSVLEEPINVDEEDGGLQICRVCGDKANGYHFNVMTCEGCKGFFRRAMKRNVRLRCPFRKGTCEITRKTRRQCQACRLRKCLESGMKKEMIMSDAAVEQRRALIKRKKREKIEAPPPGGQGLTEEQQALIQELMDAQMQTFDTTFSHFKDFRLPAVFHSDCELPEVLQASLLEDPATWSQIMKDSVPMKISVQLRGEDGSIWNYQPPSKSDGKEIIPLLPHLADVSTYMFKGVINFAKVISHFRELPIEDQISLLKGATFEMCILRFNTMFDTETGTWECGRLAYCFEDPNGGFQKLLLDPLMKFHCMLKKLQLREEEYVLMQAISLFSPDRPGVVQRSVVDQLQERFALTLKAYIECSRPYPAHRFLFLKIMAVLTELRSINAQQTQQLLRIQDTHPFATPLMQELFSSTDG

[3] = qHTS assay for small molecule activators of the human pregnane X receptor (PXR) signaling pathway (AID 720659; call rule not given here; note: 0% is about no effect)
[4] = at 45.9 µM (top of the series), tumour line B
[5] = at 45.9 µM (top of the series), tumour line D
[6] = at 46 µM (top of the series), tumour line A
[7] = at 21.2 µM (top of the series), tumour line B
[8] = at 21.2 µM (top of the series), tumour line D
[9] = at 21.3 µM (top of the series), tumour line A

CCC1(c2ccc(N)cc2)CCC(=O)NC1=O (stereo not drawn)
inactive: Potency (UISO) | Potency (WaGa) | Potency (C33A) | outcome (CASKI) | Potency (Es-2) | Potency (HeLa) | outcome (Hek293T) | outcome (JEG-3) | Potency (OV90) | Potency (PA-1) | outcome (SKOV3) | Potency (Tov-21-G) | Potency (Tov112D) | activity, negative = cell killing [1, 4] -18.5% | activity, negative = cell killing [1, 5] -18.3% | Potency (astro)

COc1cc(CC(C)N)cc(OC)c1OC (stereo not drawn)
active: Potency (Es-2) 15.8 µM | Potency (HeLa) 1.58 µM | Potency (PA-1) 2.51 µM | Potency (Tov-21-G) 0.708 µM
inactive: Potency (UISO) | Potency (WaGa) | outcome (CAOV3) | outcome (CASKI) | outcome (Hek293T) | outcome (JEG-3) | activity, negative = cell killing ([1]; at 108 µM (top of the series), tumour line B) -12% | activity, negative = cell killing ([1]; at 108 µM (top of the series), tumour line D) -16.2%

O=C1c2ccccc2C(=O)c2ccccc21
inactive: Potency (UISO) | Potency (WaGa) | Potency (C33A) | outcome (CASKI) | Potency (Es-2) | Potency (HeLa) | outcome (Hek293T) | outcome (JEG-3) | Potency (OV90) | Potency (PA-1) | outcome (SKOV3) | Potency (Tov-21-G) | Potency (Tov112D) | activity, negative = cell killing [1, 4] 4.04% | activity, negative = cell killing [1, 5] -17.8% | max response [2] 4.64%

CCCN(CCC)C(=O)Cc1c(-c2ccc(Cl)cc2)nc2ccc(Cl)cn12
active: Potency ([1]; tumour line A) 10 µM
inactive: Potency (UISO) | Potency (WaGa) | Potency (C33A) | outcome (CASKI) | Potency (Es-2) | Potency (HeLa) | outcome (Hek293T) | outcome (JEG-3) | outcome (SKOV3) | Potency (Tov-21-G) | Potency (Tov112D) | activity, negative = cell killing [1, 4] -4.08% | Potency (astro)

CC(C)c1cccc(C(C)C)c1O
inactive: Potency (UISO) | Potency (WaGa) | Potency (C33A) | outcome (CASKI) | Potency (Es-2) | Potency (HeLa) | outcome (Hek293T) | outcome (JEG-3) | Potency (OV90) | Potency (PA-1) | outcome (SKOV3) | Potency (Tov-21-G) | Potency (Tov112D) | activity, negative = cell killing [1, 4] 6.49% | activity, negative = cell killing [1, 5] 2.93% | activity, negative = cell killing [1, 6] -26.1% | max response [2] -2.57%

CC(=O)NC1CCSC1=O (stereo not drawn)
inactive: Potency (UISO) | Potency (WaGa) | Potency (C33A) | outcome (CASKI) | Potency (Es-2) | Potency (HeLa) | outcome (Hek293T) | outcome (JEG-3) | Potency (OV90) | Potency (PA-1) | outcome (SKOV3) | Potency (Tov-21-G) | Potency (Tov112D) | activity, negative = cell killing [1, 7] -5.98% | activity, negative = cell killing [1, 8] 7.84% | activity, negative = cell killing [1, 9] -12.3% | activity, negative = cell killing [1, 4] -16.4% | activity, negative = cell killing [1, 5] -12.7%

CN(C)CCc1c[nH]c2cccc(OP(=O)(O)O)c12
inactive: Potency (UISO) | Potency (WaGa) | Potency (C33A) | outcome (CASKI) | Potency (Es-2) | Potency (HeLa) | outcome (Hek293T) | outcome (JEG-3) | Potency (OV90) | Potency (PA-1) | outcome (SKOV3) | Potency (Tov-21-G) | Potency (Tov112D) | activity, negative = cell killing ([1]; at 91.6 µM (top of the series), tumour line A) -30.1% | activity, negative = cell killing ([1]; at 91.6 µM (top of the series), tumour line B) -11.6% | activity, negative = cell killing ([1]; at 91.6 µM (top of the series), tumour line D) -12.3% | Potency (astro)

CCOP(=S)(OCC)Oc1ccc2c(C)c(Cl)c(=O)oc2c1
inactive: Potency (UISO) | Potency (C33A) | outcome (CAOV3) | outcome (CASKI) | Potency (Es-2) | Potency (HeLa) | outcome (Hek293T) | outcome (JEG-3) | Potency (OV90) | Potency (PA-1) | outcome (SKOV3) | Potency (Tov-21-G) | Potency (Tov112D) | activity, negative = cell killing [1, 4] -3.04% | activity, negative = cell killing [1, 5] 6.08% | Potency (astro)

Oc1ccc(Cl)cc1
inactive: Potency (UISO) | Potency (WaGa) | Potency (C33A) | outcome (CASKI) | Potency (Es-2) | Potency (HeLa) | outcome (Hek293T) | outcome (JEG-3) | Potency (OV90) | Potency (PA-1) | Potency (Tov-21-G) | Potency (Tov112D) | activity, negative = cell killing [1, 4] -7.37% | activity, negative = cell killing [1, 5] -24.9% | activity, negative = cell killing [1, 6] -26.5% | Potency (astro) | max response [2] 5.25% | outcome [3]

CC(C(=O)c1ccccc1)N(C)C (stereo not drawn)
inactive: Potency (UISO) | Potency (WaGa) | outcome (CAOV3) | outcome (CASKI) | Potency (Es-2) | Potency (HeLa) | outcome (JEG-3) | Potency (OV90) | Potency (PA-1) | outcome (SKOV3) | Potency (Tov-21-G) | Potency (Tov112D)

C=CCN1C[C@H](C)N([C@H](c2ccc(C(=O)N(CC)CC)cc2)c2cccc(OC)c2)C[C@H]1C
inactive: Potency (UISO) | Potency (WaGa) | Potency (C33A) | outcome (CASKI) | Potency (Es-2) | Potency (HeLa) | outcome (Hek293T) | outcome (JEG-3) | Potency (OV90) | Potency (PA-1) | outcome (SKOV3) | Potency (Tov-21-G) | Potency (Tov112D) | activity, negative = cell killing [1, 4] -27.6%
active: Potency ([1]; tumour line A) 7.08 µM

C[C@]12CC[C@@H]3c4ccc(OC(=O)N(CCCl)CCCl)cc4CC[C@H]3[C@@H]1CC[C@@H]2O
active: Potency (HeLa) 35.5 µM
inactive: Potency (UISO) | Potency (WaGa) | activity, negative = cell killing [1, 4] -7.93% | activity, negative = cell killing [1, 5] -5.83% | activity, negative = cell killing [1, 6] -29.8%

CC(=O)OCC1=C(C(=O)O)N2C(=O)[C@@H](N)[C@H]2SC1
inactive: Potency (UISO) | Potency (C33A) | outcome (CAOV3) | outcome (CASKI) | Potency (Es-2) | Potency (HeLa) | outcome (Hek293T) | outcome (JEG-3) | Potency (OV90) | Potency (PA-1) | outcome (SKOV3) | Potency (Tov-21-G) | Potency (Tov112D) | activity, negative = cell killing [1, 7] -6.05% | activity, negative = cell killing [1, 8] -13.7% | activity, negative = cell killing [1, 9] -21.2%
